Assay outcomes from PubChem BioAssay.
LmPK inhibitor: blocks Leishmania mexicana pyruvate kinase activity | AID 1721 | actives 0.37% (n = 290,000) | Potency, µM (titrated, usually from 57.5 µM), inactives show at the highest dose activity change, negative = inhibition, usual class: inhibitors | Q27686 | purified LmPK, Kinase-Glo ATP luminescence, 1 h; also: potency is read from the fitted curve at half-maximal effect; % is scaled to controls: 0 for no effect and ±100 for the full control effect
Target sequence (Q27686 whole entry, looked up): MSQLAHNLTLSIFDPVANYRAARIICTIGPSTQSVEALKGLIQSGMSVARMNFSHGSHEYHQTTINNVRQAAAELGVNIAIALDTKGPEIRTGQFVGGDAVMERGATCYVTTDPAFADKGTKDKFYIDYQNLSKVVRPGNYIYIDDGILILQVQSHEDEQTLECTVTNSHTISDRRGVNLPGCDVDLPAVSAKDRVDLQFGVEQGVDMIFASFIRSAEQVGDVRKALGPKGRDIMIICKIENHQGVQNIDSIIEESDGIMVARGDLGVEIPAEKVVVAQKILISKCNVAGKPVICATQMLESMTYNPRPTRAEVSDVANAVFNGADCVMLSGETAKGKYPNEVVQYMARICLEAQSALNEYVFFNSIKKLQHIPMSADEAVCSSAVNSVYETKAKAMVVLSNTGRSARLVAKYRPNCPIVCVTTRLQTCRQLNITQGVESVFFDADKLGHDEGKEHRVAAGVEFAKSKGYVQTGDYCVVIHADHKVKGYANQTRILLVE
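Purified LmPK (0.1 nM) with 0.5 mM PEP and 0.1 mM ADP in imidazole buffer pH 7.2 with MgCl2/KCl, 1 h at room temperature. ATP formed was read by luciferase luminescence and normalized to no-enzyme and uninhibited controls.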
Tb PYK inh: T. brucei pyruvate kinase inhibition; Potency, µM (top dose mostly 76.8 µM), for the others: top-dose activity, negative = inhibition, hits mostly inhibitors; Q57TT1; actives 0.12% (n = 410,000); TbPYK enzyme, Kinase-Glo Plus ATP luminescence, 45 min; also: potency is read from the fitted curve at half-maximal effect; % is scaled to controls: 0 for no effect and ±100 for the full control effect; nearly all actives have a fitted effect of over 50% in size
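Screened from lowest to highest concentration, compounds were pinned into TbPYK/substrate mixtures, and ADP (130 uM final) was added. Plates sat at room temperature for 45 min prior to Kinase-Glo Plus detection by luminescence.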
Shiga toxin inh: blocks Shiga toxin action in Vero cells | Vero cells, Shiga toxin protein synthesis inhibition reporter | inhibition, % at 38.7 µM | actives 9.2% (n = 290,000); in the data active = inhibition mostly above about 28%, no sharp cut-off; inactive = mostly below about 43%; also: 0% is about no effect
Giardia FBPA inh-1: blocks Giardia fructose-bisphosphate aldolase activity; A8B2U2; purified Giardia FBPA; Potency, µM (highest dose often 59.6 µM), for the others: at the highest dose activity, negative = inhibition, usual class: inhibitors; actives 0.71% (n = 290,000); AID 2451; also: potency is read from the fitted curve at half-maximal effect; % is scaled to controls: 0 for no effect and ±100 for the full control effect; nearly all actives have a fitted effect of over 55% in size
Target sequence (A8B2U2 whole entry, looked up): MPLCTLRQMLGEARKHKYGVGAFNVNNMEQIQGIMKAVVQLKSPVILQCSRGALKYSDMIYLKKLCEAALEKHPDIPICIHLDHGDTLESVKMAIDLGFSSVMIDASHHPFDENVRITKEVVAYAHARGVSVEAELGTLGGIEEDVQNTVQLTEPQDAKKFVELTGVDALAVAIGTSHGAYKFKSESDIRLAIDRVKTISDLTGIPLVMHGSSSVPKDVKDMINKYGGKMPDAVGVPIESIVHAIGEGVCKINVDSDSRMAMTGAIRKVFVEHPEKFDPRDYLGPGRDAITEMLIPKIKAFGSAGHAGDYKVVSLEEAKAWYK
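Giardia FBPA (40 nM reagent) was preincubated 10 min at RT with compound (up to 57.5 uM final), then substrate plus GAPDH/TPI/NAD/arsenate coupling system with diaphorase/resazurin was added; resorufin fluorescence (525/598 nm) was read after 20 min.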
Sm TGR inh: S. mansoni TGR enzyme inhibition; actives 3% (n = 360,000); purified TGR, DTNB reduction, TNB absorbance 405 nm; Potency, µM (series often up to 114 µM), inactives show at the highest dose activity change, negative = inhibition, hits mostly inhibitors; Q962Y6; also: potency is read from the fitted curve at half-maximal effect; % is scaled to controls: 0 for no effect and ±100 for the full control effect; nearly all actives have a fitted effect of over 60% in size
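First, TGR (20 nM dispensed) and NADPH were mixed with compound. Second, a 15 min room-temperature incubation followed. Third, further NADPH and then DTNB were added to start the reaction. Finally, TNB absorbance was monitored kinetically.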
CHX counter: affects cycloheximide protein synthesis inhibition readout, counter-screen; actives 12% (n = 300,000); cell reporter, cycloheximide protein synthesis inhibition counterscreen; max response, %; AID 2314; in the data active = max response mostly above about 13%, no sharp cut-off; inactive = mostly below about 14%; also: read at 38.3 µM for the half of the compounds with a filed dose; 0% is about no effect
Giardia growth: inhibitors of Giardia lamblia growth; Giardia lamblia trophozoite growth inhibition; Potency, µM (top dose mostly 57.5 µM), inactives show at the highest dose activity change, negative = inhibition, hits mostly inhibitors; actives 5% (n = 1,500); shares compounds with Giardia FBPA inh-1; AID 2785;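 also: potency is read from the fitted curve at half-maximal effect; trophozoites exposed to compound for 48 h at 37 °C; % is scaled to controls: 0 for no effect and ±100 for the full control effect; nearly all actives have a fitted effect of over 70% in size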
Mammalian tox: mammalian cytotoxicity of Giardia aldolase inhibitor hits. shares compounds with Giardia FBPA inh-1. mammalian cell viability counter-screen, qHTS. Potency, µM (titrated, usually from 57.5 µM), without a hit: at the top dose viability change, negative = toxicity, hits mostly inhibitors. actives 4% (n = 1,500). AID 2786;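 also: Chinese hamster ovary cells used as mammalian cytotoxicity surrogate; viability measured as cellular ATP by luminescence; potency is read from the fitted curve at half-maximal effect; compound exposure lasted 48 h before reading; % is scaled to controls: 0 for no effect and ±100 for the full control effect; nearly all actives have a fitted effect of over 60% in size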
Giardia FBPA inh-2: confirmation of Giardia fructose-bisphosphate aldolase inhibitors. shares compounds with Giardia FBPA inh-1. purified Giardia aldolase enzyme activity, qHTS. Potency, µM (highest dose often 57.5 µM), for the others: top-dose activity change, negative = inhibition, usual class: inhibitors. actives 5% (n = 1,500); also: potency is read from the fitted curve at half-maximal effect; % is scaled to controls: 0 for no effect and ±100 for the full control effect; nearly all actives have a fitted effect of over 45% in size
Rabbit FBPA inh: blocks rabbit muscle aldolase in Giardia aldolase selectivity test. shares compounds with Giardia FBPA inh-1. Rabbit muscle FBPA enzyme inhibition, selectivity counter-screen. Potency, µM (titrated, usually from 57.5 µM), for the others: top-dose activity, negative = inhibition, most hits filed as inhibitors. AID 2794. actives 4% (n = 1,500); also: potency is read from the fitted curve at half-maximal effect; % is scaled to controls: 0 for no effect and ±100 for the full control effect; nearly all actives have a fitted effect of over 60% in size
GAPDH coupling: counter-screen for Giardia aldolase inhibitors: GAPDH coupling enzyme. shares compounds with Giardia FBPA inh-1. GAPDH coupling enzyme counterscreen, biochemical, qHTS. Potency, µM (doses to about 57.5 µM), without a hit: at the top dose activity change, negative = inhibition, most hits filed as inhibitors. actives 6% (n = 1,500). AID 2795; also: potency is read from the fitted curve at half-maximal effect; % is scaled to controls: 0 for no effect and ±100 for the full control effect; nearly all actives have a fitted effect of over 55% in size
* marks the source's active call; other numbers are inactive results; [ ] = dose if it differs, or a comment. The sample as a whole holds a higher share of hits than the screen did. Unless noted, calls follow the shape of the dose curve; as a rule, active = well fitted curve in the direction sought with a large enough effect; inconclusive = small, poorly fitted or top-dose-only effect, or another doubt; inactive = no such curve, though single readings can be large; an effect the other way counts as inactive or inconclusive.

What do the screens show for `O=C(/C=C/c1ccccc1)NC(=S)Nc1cccnc1`?
LmPK inhibitor: 1.8%; Tb PYK inh: -5.8%; Shiga toxin inh: -2.0; Giardia FBPA inh-1: -2.3%; Sm TGR inh: -0.2%; CHX counter: 11.5

Results for O=C(O)Cc1sc(Nc2ccc(Cl)cc2)nc1-c1cccs1 ?
LmPK inhibitor: -6.4%; Tb PYK inh: -26.8%; Shiga toxin inh: 75.2*; Giardia FBPA inh-1: 17.7µM*; Sm TGR inh: -24.3%; CHX counter: 47.2*; Giardia growth: 15.3%; Mammalian tox: -4.6%; Giardia FBPA inh-2: 3.0%; Rabbit FBPA inh: 9.4%; GAPDH coupling: 2.1%

What do the screens show for `COc1cc(C(c2c(C)[nH][nH]c2=O)c2c(C)[nH][nH]c2=O)cc([N+](=O)[O-])c1O`?
LmPK inhibitor: -0.4%; Tb PYK inh: -1.4%; Shiga toxin inh: -7.2; Giardia FBPA inh-1: 15.8µM*; Sm TGR inh: -20.3%; CHX counter: -2.7; Giardia growth: -29.4%; Mammalian tox: -12.1%; Giardia FBPA inh-2: 5.62µM*; Rabbit FBPA inh: inconclusive; GAPDH coupling: -15.9%

Results for COc1ccc(C2=NO[C@@H]3C(=O)N(c4cccc(C)c4C)C(=O)[C@H]23)cc1OC ?
LmPK inhibitor: -6.7%; Tb PYK inh: 2.2%; Shiga toxin inh: -3.8; Giardia FBPA inh-1: -28.0%; Sm TGR inh: -14.3%; CHX counter: -1.6

What do the screens show for `Nc1ccc2nc(Cc3ccccc3)[nH]c2c1`?
LmPK inhibitor: -0.4%; Tb PYK inh: -6.0%; Shiga toxin inh: 24.5; Giardia FBPA inh-1: 15.8µM*; Sm TGR inh: -0.5%; CHX counter: 20.8; Giardia growth: -6.2%[10.4 µM]; Mammalian tox: -7.5%; Giardia FBPA inh-2: -16.4%; Rabbit FBPA inh: -9.2%; GAPDH coupling: -2.7%

How did COc1cc(CNn2cn[nH]c2=S)ccc1OCC(=O)NC(C)(C)C do in these assays?
LmPK inhibitor: 1.3%; Tb PYK inh: inconclusive; Shiga toxin inh: -4.9; Giardia FBPA inh-1: 10µM*; Sm TGR inh: -1.6%; CHX counter: -3.7; Giardia growth: inconclusive; Mammalian tox: -1.0%; Giardia FBPA inh-2: 2.7%; Rabbit FBPA inh: -1.0%; GAPDH coupling: 13.0%

What do the screens show for `Cc1ccc2oc3c(c(=O)c2c1)C(c1ccc(F)cc1)N(Cc1ccc2c(c1)OCO2)C3=O` (stereo not drawn)?
Tb PYK inh: -7.7%; Sm TGR inh: 2.9%

How did Cn1ccc(-c2cc(C(=O)O)c3ccccc3n2)n1 do in these assays?
LmPK inhibitor: 2.6%; Tb PYK inh: -5.8%; Shiga toxin inh: -6.6; Giardia FBPA inh-1: inconclusive; Sm TGR inh: 45.6%; CHX counter: -3.4

How did CCc1ccccc1NC(=O)C1CCCN(S(=O)(=O)c2ccc3[nH]c(=O)ccc3c2)C1 (stereo not drawn) do in these assays?
Tb PYK inh: 1.5%; Sm TGR inh: 0.0%

Results for c1ccc(-c2cccc(-c3ccccn3)n2)nc1 ?
LmPK inhibitor: -3.1%; Tb PYK inh: -0.2%; Shiga toxin inh: 90.7*; Giardia FBPA inh-1: 7.92µM*; Sm TGR inh: 13.1%; CHX counter: 31.0*; Giardia growth: inconclusive; Mammalian tox: 1.26µM*; Giardia FBPA inh-2: 19.8%; Rabbit FBPA inh: 7.1%; GAPDH coupling: 1.4%

What do the screens show for `CCN(CC)c1ccc(C=NNc2ccc([N+](=O)[O-])cn2)cc1`?
Tb PYK inh: 2.5%

Results for Cc1[nH]c(=S)[nH]c(=O)c1CCC1OCCO1 ?
LmPK inhibitor: 4.0%; Tb PYK inh: 1.0%; Shiga toxin inh: -4.3; Giardia FBPA inh-1: 7.08µM*; Sm TGR inh: 7.1%; CHX counter: -4.6; Giardia growth: 7.1%[38.3 µM]; Mammalian tox: -1.5%; Giardia FBPA inh-2: 6.9%; Rabbit FBPA inh: 8.5%; GAPDH coupling: -11.0%

How did CCC(C)NCCOc1ccc(C(C)(C)c2ccccc2)cc1 (stereo not drawn) do in these assays?
LmPK inhibitor: 9.7%; Tb PYK inh: -4.4%; Shiga toxin inh: -16.8; Giardia FBPA inh-1: 17.7µM*; Sm TGR inh: 0.7%; CHX counter: -4.4; Giardia growth: inconclusive; Mammalian tox: -9.1%; Giardia FBPA inh-2: 8.9%; Rabbit FBPA inh: 9.8%; GAPDH coupling: -0.4%

Results for CCCCS(=O)(=O)c1oc(-c2ccc(F)cc2)nc1S(=O)(=O)c1ccccc1 ?
Tb PYK inh: 6.9%; Sm TGR inh: 0.0%

How did Cc1ccc(S(=O)(=O)Nc2ccc3nc(C)sc3c2)cc1 do in these assays?
LmPK inhibitor: 3.3%; Tb PYK inh: -6.3%; Shiga toxin inh: 17.2; Giardia FBPA inh-1: 1.9%; Sm TGR inh: 6.7%; CHX counter: 0.1

What do the screens show for `CSc1ccccc1NC(=O)CN(C)Cc1cccc(Cl)c1`?
LmPK inhibitor: 6.2%; Tb PYK inh: 17.1%; Shiga toxin inh: -3.0; Giardia FBPA inh-1: 22.3µM*; Sm TGR inh: 14.6%; CHX counter: 12.1; Giardia growth: 9.1%; Mammalian tox: 17.2%; Giardia FBPA inh-2: 5.1%; Rabbit FBPA inh: 4.0%; GAPDH coupling: 11.1%

How did CN(CC(=O)NCc1ccccc1)Cc1cccc(F)c1 do in these assays?
LmPK inhibitor: -13.9%; Tb PYK inh: 2.1%; Shiga toxin inh: -2.8; Giardia FBPA inh-1: 10µM*; Sm TGR inh: 1.5%; CHX counter: -4.2; Giardia growth: -29.9%; Mammalian tox: 3.5%; Giardia FBPA inh-2: 12.6%; Rabbit FBPA inh: 1.8%; GAPDH coupling: 9.2%

What do the screens show for `COc1ccc(-c2onc(C)c2C)cc1S(=O)(=O)Nc1cc(Cl)ccc1C`?
Tb PYK inh: -10.8%; Sm TGR inh: -5.8%

What do the screens show for `O=C1COc2ccc(C(=O)COC(=O)CCCOc3ccccc3)cc2N1`?
Tb PYK inh: -5.6%
